# Screening results: PubChem BioAssay, several laboratories
# Most compounds without a hit are left out; they make up all but 1.9% or so of the library.
# Vif imaging – HIV Vif inhibition; HEK293T cells, Vif self-association by quenched fluorescence, imaging, 24 h; inhibition, % at 7.49 µM; actives 0.35% (n = 340,000); AID 602346; in the data active = inhibition above about 50%, passing the limit was not always enough; inconclusive = no clear call, values can overlap the other calls; inactive = below about 31%
# Neddylation inh – blocks human cullin neddylation; P61081+Q13564; actives 0.58% (n = 360,000); TR-FRET cullin neddylation, biochemical; inhibition, % at 25 µM; in the data active = inhibition above about 36%
# Target sequence (P61081 whole entry, looked up): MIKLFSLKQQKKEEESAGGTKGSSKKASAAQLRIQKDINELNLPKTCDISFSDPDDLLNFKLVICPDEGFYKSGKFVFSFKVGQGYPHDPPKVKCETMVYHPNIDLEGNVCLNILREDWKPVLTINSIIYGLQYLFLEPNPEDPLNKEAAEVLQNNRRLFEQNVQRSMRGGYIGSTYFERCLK
# Target sequence (Q13564 whole entry, looked up): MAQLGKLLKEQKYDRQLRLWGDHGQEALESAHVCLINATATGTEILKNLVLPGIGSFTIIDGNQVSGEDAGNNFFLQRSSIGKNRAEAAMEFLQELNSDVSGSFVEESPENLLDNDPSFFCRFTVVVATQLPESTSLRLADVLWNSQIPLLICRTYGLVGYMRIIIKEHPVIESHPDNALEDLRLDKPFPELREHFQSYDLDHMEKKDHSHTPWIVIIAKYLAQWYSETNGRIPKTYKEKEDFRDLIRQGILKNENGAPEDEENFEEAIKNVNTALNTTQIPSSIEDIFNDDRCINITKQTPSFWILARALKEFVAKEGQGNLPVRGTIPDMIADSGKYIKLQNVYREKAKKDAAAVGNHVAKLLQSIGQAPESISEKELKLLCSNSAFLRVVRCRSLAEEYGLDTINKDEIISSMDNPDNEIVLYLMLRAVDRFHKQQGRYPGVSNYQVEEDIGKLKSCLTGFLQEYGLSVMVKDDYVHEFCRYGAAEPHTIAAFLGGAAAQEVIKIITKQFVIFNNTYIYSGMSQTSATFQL
# A1 inh – inhibitors of the anti-apoptotic protein A1, read as caspase activation; AID 2462; actives 0.066% (n = 330,000); MEF A1-2A-BIM cells, Caspase-Glo 3/7 luminescence, 3 h; percent of clofoctol response, vehicle zero; caspase activation, % (concentration not given with the values);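 active = over half of replicate activation scores above 10%, or exactly half above 10 with the replicate mean above 10; inconclusive = replicate mean below 10 yet half the replicates above 10; inactive = over half of replicates below 10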
# dFosB act-1 – activators of mouse delta FosB homodimer; P13346; purified delta FosB, TAMRA-CDK5 oligo fluorescence polarization; percent of positive-control signal above neutral wells; activation, % at 25 µM; actives 0.99% (n = 340,000); AID 493131;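 active = mean activation above about 17%, with every replicate also reaching it, limit read from the data, passing the limit was not always enough; inconclusive = only one of the two conditions met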
# GSIS activator – primary screen for activators of insulin secretion dependent on glucose, INS-1E cells, GLuc reporter luminescence | INS-1E GLuc reporter insulin secretion, 2-3 h | activation, % at 16.6 µM | actives 0.61% (n = 370,000) | AID 743287;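 active = lowest replicate activation of at least 40%, so every replicate reaches that level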;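 note: 0% = median of neutral control wells and 100% = median of IBMX positive control wells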
# dFosB act-2 – activators of mouse delta FosB homodimer DNA binding; shares compounds with dFosB act-1; purified delta FosB, TAMRA-CDK5 oligo fluorescence polarization; normalised: neutral wells 0, positive control 100; activation, % at 24.9 µM; 2,400 tested, under 10 active; AID 588690;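 active = highest replicate activation at or above 34% and every replicate reaching that threshold; inconclusive = meets only one of the two criteria; inactive = meets neither criterion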;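 note: higher polarization means more probe DNA bound by delta FosB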
# * marks the source's active call; other numbers are inactive results; ? = inconclusive; / = not tested or not shown.
SMILES,Vif imaging,Neddylation inh,A1 inh,dFosB act-1,GSIS activator,dFosB act-2
O=C(CC(F)(F)F)N1C[C@H]2[C@@H](c3ccccc31)[C@@H](CO)N2C(=O)Cc1ccccc1,/,/,/,/,-6,/
COc1cccc(C(=O)Nc2nnc(SCC(=O)NC3CC3)s2)c1,4,1,1,53*,-5,-2
CCc1ccccc1NC(=O)c1cc(S(=O)(=O)N2CCc3ccccc32)cn1C,-5,5,/,26*,/,-8
O=C1Nc2ccccc2O/C1=C\c1c(F)cccc1Cl,-12,/,1,25*,25,1
COC(=O)c1cccc(NC(=O)NC(=O)c2ccc(Cl)cc2)c1,/,1,0,41*,8,3
O=C([C@@H]1[C@@H](CO)[C@@H]2Cn3c(ccc(C4=CCCC4)c3=O)[C@H]1N2C(=O)c1ccccc1)N1CCOCC1,/,/,/,/,-3,/
O=C(CCN1CCCCC1)NCC[C@@H]1CC[C@H](NS(=O)(=O)c2cccc(Cl)c2)[C@@H](CO)O1,/,/,/,/,-2,/
CCCS(=O)(=O)Nc1c(C(=O)O)[nH]c2ccc(OC)cc12,1,/,1,2,5,/
CO[C@@H]1CN(C)C(=O)c2cc(NS(=O)(=O)c3ccccc3)ccc2OC[C@H](C)N(Cc2nccs2)C[C@@H]1C,/,/,/,/,-13,/
C[C@H](O)C#Cc1cnc2c(c1)C(=O)N([C@H](C)CO)C[C@H](C)[C@@H](CN(C)C(=O)Nc1ccc(C(F)(F)F)cc1)O2,/,/,/,/,-11,/
COc1ccc(CCNC(=O)COC(=O)c2ccc(C)s2)cc1,-8,5,-1,3,3,/
CNC(=O)c1ccc(-c2ccc(Cl)c(Cl)c2)s1,-3,-18,0,21*,-9,2
C[C@@H]1CCCCO[C@H](CN(C)S(=O)(=O)c2ccc(F)cc2)[C@H](C)CN([C@@H](C)CO)C(=O)c2cc(NC(=O)Nc3ccc4c(c3)OCO4)ccc2O1,/,/,/,/,-4,/
Cc1ccc(/C=N\NC(=O)c2ccc(Cn3cc(Br)c([N+](=O)[O-])n3)o2)o1,0,-21,-1,27*,4,-8
CCCC(=O)Nc1ccc2c(c1)OC[C@@H](C)N(Cc1cncnc1)C[C@@H](C)[C@H](OC)CN(C)C2=O,/,/,/,/,-2,/
O=C(CSc1nnc(-c2ccncc2)n1Cc1ccco1)Nc1nc(-c2ccccc2)cs1,-25,1,1,33*,/,-2
COc1cccc(OCC(O)CN2CCC(CN3C(=O)c4cccc5cccc(c45)C3=O)CC2)c1 (stereo not drawn),-13,9,-1,46*,-22,3
Nc1ccc(S(=O)(=O)Nc2nccc(/C=C/c3cccc(Br)c3)n2)cc1,/,-9,0,5,-2,/
CC(=O)Nc1cccc(-c2cn3ccc(C)cc3n2)c1,-5,/,-7,3,11,/
O=C(CSc1nnnn1-c1ccc(Cl)cc1)NC(=O)Nc1ccc2c(c1)OCCO2,31,-1,0,21*,3,7
Cc1ccc(NC(=O)/C(C#N)=C/c2ccc(C)s2)c(C)c1,/,3,-2,17*,/,4
CS(=O)(=O)NNC(=O)c1csc(Cc2c(Cl)sc3ccc(Cl)cc23)n1,-6,-2,0,36*,14,-1
COc1cc2ccc(=O)oc2cc1O,-2,37,1,0,16,/
Cc1ccc(S(=O)(=O)/N=C(\c2ccccc2)N(C)S(=O)(=O)c2ccccc2)cc1,6,-4,1,-1,12,/
COc1ccc(C(=O)Nc2c(N)nc(SCC(=O)Nc3ccc(NC(C)=O)cc3)[nH]c2=O)cc1,/,-1,-1,8,-13,/
SMILES,Vif imaging,Neddylation inh,A1 inh,dFosB act-1,GSIS activator,dFosB act-2
COc1ccc(S(=O)(=O)N(Cc2ccccc2)c2ccccc2C(=O)Nc2ccccc2C(=O)NCc2ccco2)cc1,7,19,0,4,-39,/
COc1ccc(C(=O)N/N=C/c2cn[nH]c2-c2ccc(OC)cc2OC)cc1,-8,6,0,17*,9,4
CCCCn1c(N)c(N(CC(C)C)C(=O)C2CCN(S(=O)(=O)c3ccccc3)CC2)c(=O)[nH]c1=O,12,24,0,55*,-2,4
O=C(CSc1nnnn1-c1ccccc1)Nc1ccccc1,-4,10,0,-4,15,/
O=C(OCC(O)C(O)C(O)C(SCc1ccccc1)SCc1ccccc1)c1ccccc1 (stereo not drawn),22,1,/,23*,-2,5
O=C(Cc1cccc2ccccc12)NNC(=O)Nc1cccc(Cl)c1,/,-3,1,31*,/,1
Cc1c(-c2ccccc2)nc2ccccc2c1C(=O)O,2,-6,0,-6,-9,/
CCn1c(C)c(C2=CCN(S(=O)(=O)c3ccc(C)cc3)CC2)c2ccccc21,-6,14,-1,14,23,/
Cc1cccc(N2C(=O)c3ccc(C(=O)Nc4ccccn4)cc3C2=O)c1,-3,-31,-1,62*,1,5
Cc1cccc(NC(=O)c2cc(S(=O)(=O)N3CCc4ccccc43)cn2C)c1C,-16,6,0,40*,-2,-1
CCn1c(=S)sc2c(=O)n(CC(=O)Nc3ccc(OC)c(Cl)c3)c(C)nc21,-2,-10,0,28*,-7,3
Nc1nc(SCC(=O)Nc2ccc(F)cc2)[nH]c(=O)c1NC(=O)c1ccc(F)c(F)c1,-1,-1,0,27*,5,-1
Cc1sc2ncnc(N3CCC(C(=O)Nc4nc(-c5ccc(F)cc5)cs4)CC3)c2c1C,-12,-13,0,18*,7,-1
O=C(N/N=C/c1ccc(-c2cccc([N+](=O)[O-])c2)o1)c1ccccc1O,0,-34,1,22*,-2,-1
CCOC1=C2[C@H](c3cccc(Cl)c3)N(S(=O)(=O)c3ccc(C)cc3)C[C@H]2n2c(=O)n(-c3ccccc3)c(=O)n2C1,-9,-32,/,/,-17,/
Cc1c(NC(=O)Cc2ccccc2)cccc1C(=O)NN1C(=O)c2ccccc2C1=O,7,-25,0,23*,-2,9
CC(=O)c1ccc(Nc2nc(C(N)C3CCCCC3)cs2)cc1 (stereo not drawn),7,38,/,/,/,/
C[C@@H]1CCCCO[C@@H](CN(C)C(=O)Nc2ccc3c(c2)OCO3)[C@H](C)CN([C@@H](C)CO)C(=O)c2cc(NC(=O)Nc3ccc(C(F)(F)F)cc3)ccc2O1,/,/,/,/,15,/
O=C(NCc1ccc(F)cc1)[C@@H]1[C@@H](CO)[C@@H]2Cn3c(ccc(C4=CCCCC4)c3=O)[C@H]1N2,/,/,/,/,-3,/
COc1cc(NC(=O)C2CCCN(S(=O)(=O)c3ccc4[nH]c(=O)ccc4c3)C2)cc(OC)c1 (stereo not drawn),3,-8,-1,52*,7,2
O=C(Cn1c2ccccc2c(=O)c2ccccc21)Nc1cccc(F)c1,8,-172,0,37*,-2,4
COc1ccc(Cl)c2sc(N(CCN(C)C)C(=O)CCS(=O)(=O)c3ccc(C)cc3)nc12,1,-1,0,82*,-7,3
